Data reported in the supplement of paper PMC3545927.
Some of the results follow. The hit rate among all sequences tested is not known here.

B1: HC1775 (peptide)
chain: CAMEECSQHHAGNASASA
B2: FS-2337 (peptide)
chain: CARHRRHHHQAGNASASA
B3: FS-2680 (peptide)
chain: CARHRKHSPQAGNASASA
B4: FS-2158 (peptide)
chain: CARMRRHHHHAGNASASA
B5: FS-1209 (peptide)
chain: CAHPKQEKRSAGNASASA
B6: FS-795 (peptide)
chain: CAHPHRTKREAGNASASA
B7: HC1328 (peptide)
chain: CALTESTLSTAGNASASA
B8: FS-2864 (peptide)
chain: CAHPKRAVREAGNASASA
B9: FS-950 (peptide)
chain: CAQAGRSRKEAGNASASA
B10: FS-1009 (peptide)
chain: CAHPHRQRKEAGNASASA
B11: FS-1138 (peptide)
chain: CALTERTKREAGNASASA
B12: HC839 (peptide)
chain: CAVPHPNIEEAGNASASA
B13: FS-1010 (peptide)
chain: CAHRSRKAKEAGNASASA
B14: FS-2656 (peptide)
chain: CAREKKAALEAGNASASA

Molecular target: furin, P09958
Assay: furin cleavage Z-score vs untreated control; higher = more cleavage, active = 3.5 or more, inactive = 1 or less, 8 variable residues between constant flanks
Procedure, shortened: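 Furin cleavage was scored on 8-mer peptides joined to a cDNA oligonucleotide and bound to magnetic beads at the N-terminus. Digestion with purified furin (1:10 enzyme:substrate, 0.01 ml, 50 mM HEPES pH 7.5, CaCl2, NaCl) lasted 7.5, 15 or 30 min. Freed DNA was tagged with adapters by PCR, sequenced and counted; the cleavage Z-score is the lowess-adjusted log count versus furin-free reactions, scaled by median absolute deviation.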

furin, P09958, sequence (P09958 whole entry): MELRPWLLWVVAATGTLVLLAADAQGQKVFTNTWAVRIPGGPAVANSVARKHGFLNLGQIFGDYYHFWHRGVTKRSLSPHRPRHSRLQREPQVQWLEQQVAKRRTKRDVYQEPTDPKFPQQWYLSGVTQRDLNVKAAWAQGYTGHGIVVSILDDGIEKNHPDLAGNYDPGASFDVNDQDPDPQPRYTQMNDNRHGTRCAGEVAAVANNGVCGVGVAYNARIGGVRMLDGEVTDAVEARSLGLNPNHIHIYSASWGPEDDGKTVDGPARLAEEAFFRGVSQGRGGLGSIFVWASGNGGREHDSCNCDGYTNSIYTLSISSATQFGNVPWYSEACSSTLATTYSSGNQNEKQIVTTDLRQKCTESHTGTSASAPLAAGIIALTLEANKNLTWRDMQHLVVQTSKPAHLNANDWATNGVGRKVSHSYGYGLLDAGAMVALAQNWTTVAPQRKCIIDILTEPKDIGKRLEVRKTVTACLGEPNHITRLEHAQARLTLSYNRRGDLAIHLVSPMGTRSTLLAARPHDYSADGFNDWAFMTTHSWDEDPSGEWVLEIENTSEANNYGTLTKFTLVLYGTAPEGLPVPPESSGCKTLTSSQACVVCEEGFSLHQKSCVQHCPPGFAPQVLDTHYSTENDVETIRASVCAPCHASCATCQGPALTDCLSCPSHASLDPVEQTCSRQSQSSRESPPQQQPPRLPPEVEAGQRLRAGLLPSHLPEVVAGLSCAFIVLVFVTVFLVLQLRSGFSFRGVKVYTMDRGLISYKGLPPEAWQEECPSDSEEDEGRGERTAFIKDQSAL

| Sequence | furin cleavage Z-score (7.5 min) | furin cleavage Z-score (15 min) | furin cleavage Z-score (30 min) |
| --- | --- | --- | --- |
| B1 | 1.05 | -0.421 (inactive) | 0.321 (inactive) |
| B2 | 2.13 | 3.45 | 4 (active) |
| B3 | 0.00638 (inactive) | 0.0202 (inactive) | -0.323 (inactive) |
| B4 | 2.42 | 4.46 (active) | 5.23 (active) |
| B5 | -0.192 (inactive) | 1 (inactive) | 1.55 |
| B6 | 11.5 (active) | 12 (active) | 10.4 (active) |
| B7 | -0.00854 (inactive) | 0.199 (inactive) | 1.01 |
| B8 | 8.59 (active) | 8.52 (active) | 7.41 (active) |
| B9 | 0.322 (inactive) | -1.35 (inactive) | 0.565 (inactive) |
| B10 | 2.12 | 4.93 (active) | 2.5 |
| B11 | 12.3 (active) | 13 (active) | 9.22 (active) |
| B12 | 0.645 (inactive) | -1.08 (inactive) | 0.089 (inactive) |
| B13 | 1.54 | 0.417 (inactive) | 1.2 |
| B14 | -1.1 (inactive) | 1.19 | 0.78 (inactive) |
